Data published in PubChem BioAssay (NCI).
About 83,000 compounds went through this panel and 20% of them were active in at least one assay; those are over-represented in the sample as a whole.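 A percent growth of 40 corresponds to 60% growth inhibition; 0 means no net growth; -100 means all cells died. Active threshold: below 10.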 Values without a mark were called inactive. The source made the active and inactive calls.

Experiments:
Experiment in all cases: NCI-60 one-dose screen, 48 h (100 = growth as untreated, 0 = no growth, -100 = all killed)
Conditions in all cases: 10 µM unless noted
NCI-H23 lung = system: NCI-H23 lung
NCI-H226 lung = system: NCI-H226 lung
NCI-H322M lung = system: NCI-H322M lung
HOP-62 NSCLC = system: HOP-62 NSCLC
NCI-H460 lung = system: NCI-H460 lung
HOP-92 NSCLC = system: HOP-92 NSCLC
NCI-H522 lung = system: NCI-H522 lung
A549/ATCC NSCLC = system: A549/ATCC NSCLC
786-0 renal = system: 786-0 renal
DU-145 prostate = system: DU-145 prostate
K-562 leukemia = system: K-562 leukemia
MALME-3M melanoma = system: MALME-3M melanoma
MDA-MB-231 breast = system: MDA-MB-231 breast
RXF 393 renal = system: RXF 393 renal
SF-268 CNS = system: SF-268 CNS
SF-295 CNS = system: SF-295 CNS
SF-539 CNS = system: SF-539 CNS
UACC-257 melanoma = system: UACC-257 melanoma
M14 melanoma = system: M14 melanoma
COLO 205 colon = system: COLO 205 colon

| SMILES | growth (NCI-H23 lung) | growth (NCI-H226 lung) [%] | growth (NCI-H322M lung) [%] | growth (HOP-62 NSCLC) [%] | growth (NCI-H460 lung) [%] | growth (HOP-92 NSCLC) [%] | growth (NCI-H522 lung) | growth (A549/ATCC NSCLC) | growth (786-0 renal) [%] | growth (DU-145 prostate) | growth (K-562 leukemia) [%] | growth (MALME-3M melanoma) | growth (MDA-MB-231 breast) | growth (RXF 393 renal) [%] | growth (SF-268 CNS) [%] | growth (SF-295 CNS) [%] | growth (SF-539 CNS) [%] | growth (UACC-257 melanoma) | growth (M14 melanoma) | growth (COLO 205 colon) [%] |
| --- | --- | --- | --- | --- | --- | --- | --- | --- | --- | --- | --- | --- | --- | --- | --- | --- | --- | --- | --- | --- |
| O=C1C(Cl)=C(Nc2ccc3c(c2NC2=C(Cl)C(=O)c4ccccc4C2=O)C(=O)c2ccccc2C3=O)C(=O)c2ccccc21 | -3.56% (active) | 36.9 | 46.9 | 39.5 | 10.4 | 61.4 | 12.4% | -31.8% (active) | 48.5 | -83.9% (active) | 16.6 | -85.1% (active) | 14.6% | 48.5 | 39.5 | 23.8 | 15 | -20.4% (active) | -64.8% (active) |  |
| COC1=CC2C=C(C3N(c4ccccc4)NC(=O)[C@@H]4CCCN34)C(=O)NC2C=C1 (stereo partly drawn) | 89.7% | 105 | 93.5 | 93.1 | 110 | 124 | 87.6% | 107% | 99.5 | 112% | 93.3 | 113% | 111% | 116 | 99.8 | 103 | 109 | 108% | 101% | 111 |
| N#CC1(C#N)C2=C(CCCC2)NC(c2c(F)cccc2Cl)C1(C#N)C#N (stereo not drawn) | 82% | 92.1 | 91.1 | 72.1 | 95.1 | 42.9 | -14.1% (active) | 92.6% | 88.7 | 89.7% | 25.8 | 74.7% | 87.5% | 78.2 | 89.9 | 81.3 | 50.1 | 75.2% | 49.5% |  |
| COc1cc(N=Nc2cc(S(=O)(=O)O)cc3cc(S(=O)(=O)O)cc(O)c23)c(C)cc1N=Nc1c(S(=O)(=O)O)cc2cc(Nc3ccccc3)ccc2c1O | 99.8% | 114 | 93.7 | 102 | 106 | 103 | 80.1% | 101% | 102 | 103% | 84.6 | 93.8% | 107% | 129 | 98.2 | 109 | 103 | 111% | 102% |  |
| C(=C\c1cn(-c2ccccc2)nc1-c1ccccc1)/c1nnc(-c2c[nH]c3ccccc23)o1 | 51% | 57.3 | 80.3 | 38.9 | 14.1 | 60.2 | 61.5% | 46.7% | 40.6 | 27% | 61.5 | 7.81% (active) | 9.62% (active) | 53.5 | 40.9 | 29.8 | 59.2 | 107% | 45.5% |  |
| C1=CC2=CC=C3C=CC=C4C(c5nc6c7ccccc7c7ccccc7c6[nH]5)=CC(=C1)C2C34 (stereo not drawn) | 98.1% | 23.8 | 90.9 | 68.7 | 98.9 | 72.9 | 82.5% | 89.7% | 98.2 | 105% | 90.4 | 117% | 76.8% | 99.8 | 85.4 | 113 | 101 | 105% | 99.3% |  |
| O=C(O)CCNC1CCCCC1 | 90.4% | 93.9 | 115 | 91.6 | 99.3 | 100 | 79.7% | 102% | 101 | 112% | 100 | 144% | 100% | 137 | 97.8 | 131 | 95.7 | 20.9% | 93.3% |  |
| Cc1cccc(C)c1Nc1nnc(-c2ccc(F)cc2)o1 | 92.4% | 96.1 | 93.4 | 107 | 104 | 95.5 | 112% | 104% | 112 | 99.9% | 118 | 96.5% | 104% | 98.5 | 96.2 | 102 | 99.7 | 116% | 96.8% |  |
